Hits are enriched below; roughly 3% of the tested compounds scored in any of these assays.
EWS-Fli block: EWS/Fli transcriptional activity inhibition; AID 651661; inhibition, % at 12.6 µM; A673 NR0B1-luciferase reporter, viability-normalised; 350,000 compounds, 0.67% hits;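 active = mean inhibition of at least 50% after viability correction, with every replicate also passing that limit; inconclusive = mean reaches 50% but only one of two replicates passes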;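 note: firefly luciferase signal divided by Alamar Blue viability fluorescence both relative to DMSO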
Shn3 3UTR inh: inhibitors of Schnurri-3 3'UTR reporter in osteoblasts | Clone20 osteoblast Shn3 3'UTR firefly luciferase, 24 h | 360,000 compounds, 0.52% hits | inhibition, % at 12.5 µM;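 active = mean inhibition of at least 75% with every replicate also reaching 75%; inconclusive = mean inhibition at least 75% but some replicate below; inactive = mean inhibition below 75%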;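 note: 0% = median of neutral control wells and 100% = pilot-screen positive control compound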
ABHD5 PLIN5 PPI: ABHD5-PLIN5 protein interaction inhibition; Split G. princeps luciferase complementation, luminescence, 4 h; Q00G26+Q8WTS1; inhibition, % at 4 µM; 360,000 compounds, 0.78% hits;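 active = inhibition above the mean inhibition across every tested compound plus 3 SD, cut at about 22% in these data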;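 note: 0% = DMSO only wells and the 100% control is not disclosed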
PAX8 reporter: PAX8 transcriptional activity inhibition; RMG-I TPO-luciferase reporter, SteadyGlo, 24 h; inhibition, % at 12.6 µM; 360,000 compounds, 1.2% hits; AID 652154;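 active = mean replicate inhibition at least 60% with every replicate also reaching 60%; inconclusive = only one of the two criteria is met; inactive = mean below 60% and not all replicates reaching 60%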;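 note: luciferase light reporting Pax8 driven TPO promoter activity; plate controls were median of neutral control wells for no effect and mitoxantrone controls for full effect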
MITF TRPM1 inh: reduces MITF-dependent TRPM1 promoter luciferase signal; SK-MEL-5 TRPM1 promoter luciferase, 24 h; inhibition, % at 12.5 µM; 330,000 compounds, 0.83% hits;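 active = mean inhibition across replicates of 60% or more, whatever share of single replicates reaches that level; inconclusive = some that reach 60%, reason not given; inactive = mean inhibition across replicates below 60%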
Peg3 promoter: inhibitors of Peg3 promoter | HeLa PEG-Prom luciferase reporter, luminescence, overnight | inhibition, % at 20 µM | 360,000 compounds, 1.7% hits | AID 588405;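 active = inhibition of at least 50% at 20 µM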
ABHD5 PLIN5 conf: ABHD5-PLIN5 interaction inhibition, confirmed. shares compounds with ABHD5 PLIN5 PPI. biochemical ABHD5-PLIN5 interaction, luminescence. inhibition, % at 4 µM. 2,200 compounds, 67% hits. AID 651612; in the data active = inhibition above about 23%;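 note: 0% = DMSO vehicle wells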
HNF4 split-luc: HNF4 split-luciferase signal hit, counter-screen | 2,200 compounds, 77% hits | HNF4 dimerization, luminescence, biochemical | inhibition, % at 4 µM | AID 651674 | shares compounds with ABHD5 PLIN5 PPI;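 active = mean inhibition across replicate wells exceeding the computed hit threshold, cut at about 13% in these data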;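 note: light from luciferase halves that rejoin when HNF4 fusion proteins dimerize; 0% = DMSO only wells and the 100% control is not given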
Target sequence (P41235 whole entry, looked up, the tested form may be a part): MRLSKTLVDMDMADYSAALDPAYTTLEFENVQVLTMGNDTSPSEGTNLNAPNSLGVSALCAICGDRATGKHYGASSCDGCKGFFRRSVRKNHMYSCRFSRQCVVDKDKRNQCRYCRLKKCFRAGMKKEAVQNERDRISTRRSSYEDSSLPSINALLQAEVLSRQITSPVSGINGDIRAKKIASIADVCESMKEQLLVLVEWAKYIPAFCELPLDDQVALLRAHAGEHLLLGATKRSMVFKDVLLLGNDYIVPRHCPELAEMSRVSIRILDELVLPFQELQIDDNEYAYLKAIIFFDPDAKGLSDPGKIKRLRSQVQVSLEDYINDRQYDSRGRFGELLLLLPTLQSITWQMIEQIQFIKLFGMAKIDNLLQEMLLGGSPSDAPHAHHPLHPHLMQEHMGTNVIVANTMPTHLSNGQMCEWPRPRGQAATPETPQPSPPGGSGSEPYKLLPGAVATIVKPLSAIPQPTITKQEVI
Active calls of the source: *; ? = inconclusive; nt = no result shown.

SMILES | EWS-Fli block | Shn3 3UTR inh | ABHD5 PLIN5 PPI | PAX8 reporter | MITF TRPM1 inh | Peg3 promoter | ABHD5 PLIN5 conf | HNF4 split-luc
C=CCOc1ccc(C=CC(=O)c2c(O)c(OC)c(OC)c(OC)c2OC)cc1 | 3 | 2 | 59* | 10 | 6 | 32 | 72* | 56*
O=C(Nc1nc2ccccc2s1)c1cc(-c2ccco2)nc2ccccc12 | -6 | -2 | 27* | 6 | -14 | -30 | 22* | 14*
CC(C)NC(=O)N(C)C[C@@H]1OCCCC[C@@H](C)Oc2ccc(NC(=O)CCC(F)(F)F)cc2C(=O)N([C@@H](C)CO)C[C@@H]1C | nt | nt | nt | -3 | nt | nt | nt | nt
COc1cccc(C(=O)N2C[C@H]3[C@@H](c4ccccc42)[C@H](CO)N3Cc2ccccc2F)c1 | 2 | nt | nt | 19 | nt | nt | nt | nt
O=C(N/N=C/C=C/c1ccco1)C(O)c1ccccc1 (stereo not given) | nt | 7 | 35* | nt | -4 | 2 | 47* | 60*
NC(=O)C(C(=O)/C=C/c1ccc(Cl)cc1)=C1SCCS1 | -8 | nt | 34* | 89* | 39 | 61* | 56* | 34*
Cc1ccc2nc3c(cc2c1)CN(Cc1ccco1)C(=NCC1CCCO1)S3 (stereo not given) | nt | 27 | 18 | nt | -7 | 26 | nt | nt
Cc1ccc(S(=O)(=O)N2CCCCC2)cc1NC(=O)Cn1ncc(Cl)c(Cl)c1=O | 75* | 100* | 26* | 99* | 101* | 109* | 23* | 14*
C[C@H](CO)N1C[C@H](C)[C@H](CN(C)C(=O)C2CC2)Oc2cc(Br)ccc2S1(=O)=O | -11 | nt | nt | 1 | nt | nt | nt | nt
Cc1noc(C)c1S(=O)(=O)Nc1ccc2c(c1)C(=O)N([C@H](C)CO)C[C@H](C)[C@H](CN(C)Cc1ccc(C(=O)O)cc1)OCCCC[C@H](C)O2 | -8 | nt | nt | -2 | nt | nt | nt | nt
O=[N+]([O-])c1cc(CN2CCCC2)c2cccnc2c1O | nt | -27 | 8 | nt | 11 | 20 | nt | nt
C#CCOCCOCCOCCNc1nc(N2CCN(C(=O)CCCCCCCCCCNC(=O)Cn3cc(CCCCCN)nn3)CC2)nc(N2CCN(C(=O)CCCCCCCCCCNC(=O)[C@H](CO)n3cc(CCCCCN)nn3)CC2)n1 | nt | 1 | 37* | nt | -10 | -7 | 10 | 0
CCOC(=O)C(=Cc1ccc(-n2cncn2)cc1)C(=O)OCC | 17 | 7 | 43* | 13 | 41 | 104* | 81* | 94*
COc1ccc(-c2nc(CN3CCN(c4cc(C)nc(C)c4)CC3)c(C)o2)c2ccccc12 | 22 | 13 | 25* | 22 | -16 | 82* | 12 | 1
CCOC(=O)c1c(-c2ccc(C)o2)csc1NC(=O)CSc1nnc(C)s1 | nt | 34 | 33* | nt | -16 | 20 | 7 | 37*
COc1ccc(OC)c(NC(=O)c2nc(S(=O)(=O)Cc3ccccc3)ncc2Cl)c1 | nt | 97* | 50* | 53 | 95* | 106* | 93* | 87*
CCOC(=O)c1nc(S(C)(=O)=O)ncc1Cl | ? | 96* | 55* | nt | 29 | 105* | 56* | 90*
CCC(=O)Nc1ccc2c(c1)C(=O)N(C)[C@@H]1CC[C@@H](CC(=O)N3CCc4ccccc4C3)O[C@@H]1CO2 | -5 | nt | nt | 2 | nt | nt | nt | nt
COc1cc(F)c(C2=CC(=O)C[C@H](c3ccc4c(c3)OCO4)C2)cc1F | -2 | -15 | -6 | 9 | 7 | 3 | nt | nt
Cn1c(-c2ccccc2)c(C(=O)CCl)c2ccccc21 | -10 | 60 | 24* | 44 | 92* | 55* | 37* | 22*
COCCOC(=O)/C(=C\c1cc(C(C)(C)C)c(O)c(C(C)(C)C)c1)C(C)=O | -1 | nt | 44* | 1 | -7 | 5 | 80* | 72*
CCN(CC)CCc1nc(-c2ccccc2)no1 | -12 | -13 | 56* | -13 | -4 | -8 | 84* | 43*
O=C1C=CC(=O)N1c1ccc2c(c1)Cc1cc(F)ccc1-2 | -12 | 40 | 26* | 11 | 4 | 97* | 42* | 71*
COc1ccc(/C=C/C(=O)c2ccc(C)c([N+](=O)[O-])c2)cc1O | -6 | 2 | 40* | -29 | -12 | 48 | 80* | 73*
COC1=CC(=O)C(OC)=C(OC)C1=O | 12 | 70 | 26* | -124 | 1 | 63* | 52* | 73*
SMILES | EWS-Fli block | Shn3 3UTR inh | ABHD5 PLIN5 PPI | PAX8 reporter | MITF TRPM1 inh | Peg3 promoter | ABHD5 PLIN5 conf | HNF4 split-luc
C/C=C/c1ccc2c(c1)O[C@@H](CN(C)CC1CCCCC1)[C@@H](C)CN([C@@H](C)CO)S2(=O)=O | 2 | nt | nt | nt | nt | nt | nt | nt
CC(=O)N1CCN(c2ccc(Nc3ncnc4c3oc3ccccc34)cc2)CC1 | nt | 19 | 6 | nt | 2 | -89 | nt | nt
CN(C)C(=O)C[C@@H]1CC[C@@H]2[C@H](COc3ccc(NC(=O)C4CCC4)cc3C(=O)N2C)O1 | -3 | nt | nt | nt | nt | nt | nt | nt
COc1cccc(-c2ccc3n(c2=O)C[C@@H]2[C@@H](CO)[C@H](C(=O)N4CCOCC4)N[C@H]32)c1 | -5 | nt | nt | -10 | nt | nt | nt | nt
COc1cccc(Nc2nc(C(C)N)cs2)n1 (stereo not given) | 4 | 9 | -6 | -1 | nt | 6 | nt | nt
CCCC(=O)OCCNc1cc(Sc2nccn2C)c2nonc2c1[N+](=O)[O-] | nt | 95* | 28* | -12 | 101* | 110* | 56* | 109*
COc1cc(/C=C/C(=O)c2ccc3c(c2)OCCO3)cc(Br)c1OCC(=O)N(C)C | 61* | 92* | 40* | 7 | 93* | 107* | 74* | 73*
Cc1ccc(/C=C2/NC(=O)N(Cc3ccccc3)C2=O)o1 | nt | 22 | 44* | -3 | 2 | 4 | 58* | 68*
O=C(NCc1ccco1)c1ccc2c(c1)C(=O)c1ccccc1-2 | nt | -3 | 33* | nt | -27 | -49 | 46* | 49*
COC(=O)[C@H]1[C@H](CO)[C@H]2Cn3c(ccc(/C=C/c4ccccc4)c3=O)[C@H]2N1CCC(F)(F)F | -2 | nt | nt | nt | nt | nt | nt | nt
CN(Cc1ccccc1)CC(O)COc1ccc(CNCCc2cccnc2)cc1 (stereo not given) | -2 | -16 | 3 | 9 | -21 | -1 | nt | nt
COc1ccc2c3c(n(C)c2c1)[C@H](CO)N(S(=O)(=O)c1cn(C)cn1)CC31CCN(C)CC1 | -6 | nt | nt | nt | nt | nt | nt | nt
O=C(N/N=C/c1ccccc1C(=O)O)c1cccc(S(=O)(=O)N2CCOCC2)c1 | 0 | 4 | -3 | 27 | 4 | -18 | nt | nt
Cc1cnc(C)c(Nc2nc(C(N)Cc3ccc(Cl)cc3)cs2)n1 (stereo not given) | -3 | 9 | 0 | 0 | nt | 46 | nt | nt
CCc1csc(N2[C@@H](C#N)[C@H](c3ccc(-c4ccc(F)cc4)cc3)[C@@H]2CO)n1 | 14 | nt | nt | 24 | nt | nt | nt | nt
COCCCN1CN(S(=O)(=O)c2ccc(C)cc2C)c2nc3ccccc3nc21 | 5 | 0 | 28* | 7 | 5 | 10 | 12 | 15*

Screening data: PubChem BioAssay, several laboratories
